In the library only some 7.6% were active in any assay of this set; here they are far more common.
CRE-bla Fsk: CRE-bla signaling modulation under forskolin stimulation; CHO CRE-bla reporter (cAMP response element driving beta-lactamase), forskolin EC10, beta-lactamase ratio; AID 662; Potency, µM (doses to about 38.2 µM), for inactives: top-dose activity change, negative = inhibition, usual class: activators; 71,000 compounds, 2.5% hits; active = well fitted activation curve with a large enough effect in the signal ratio, with a control signal flat, not every such curve was filed as active; inconclusive = small, poorly fitted or top-dose-only effect, or effect the other way, or a change in a side signal; the % refers to the signal ratio; also: % of control where 0% means no effect
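Forskolin analogue NKH 477 at EC10 stimulated CRE-driven beta-lactamase in CHO cells alongside compound dilution series. Beta-lactamase was measured with CCF4, excitation 405 nm, emission ratio 460/530 nm.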
TSHR ag: activates the human thyroid stimulating hormone receptor. P16473. HEK293-CNG-TSHR cells (CNG channel as cAMP sensor), membrane potential dye, cAMP. Potency, µM (titrated, usually from 57.1 µM), for inactives: at the highest dose activation, most hits filed as activators. 73,000 compounds, 0.48% hits; active = well fitted activation curve with a large enough effect in the main read-out, with a control signal flat, not every such curve was filed as active; inconclusive = small, poorly fitted or top-dose-only effect, or a change in a side signal; inactive = no such curve, though single readings can be large or run the other way; % of control where 0% means no effect;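 also: the control signal comes from parental cells without the receptor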
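HEK 293 cells stably expressing TSHR and a cAMP-gated CNG channel; parental CNG-only cells as counterscreen. Cells preloaded 60 min with membrane potential dye plus 100 uM RO 20-1724, then compound 30 min; fluorescence read at 590 nm.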
Tau filament bind: binds recombinant human tau filaments; P10636; Potency, µM (series often up to 57.1 µM), for the others: at the top dose activity change, negative = inhibition; AID 596; 71,000 compounds, 2% hits; recombinant tau filaments, thioflavin S fluorescence, 15 h; filaments grown with octadecylsulfate alongside compound;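 also: % is scaled to controls: 0 for no effect and ±100 for the full control effect; actives lower thioflavin S fluorescence by blocking filaments or displacing dye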
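Recombinant tau protein (human, 1 uM final) plus 30 uM ODS in HEPES pH 7.4 with NaCl, DTT and thioflavine S. Compound present from the start; fluorescence at 510 nm after 15 h, 37 C.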
ERK AVP inh: vasopressin-driven ERK pathway inhibition; HEK293-V1b, vasopressin-stimulated pERK AlphaScreen; Potency, µM (series often up to 57.5 µM), for inactives: at the top dose activity, negative = inhibition, most hits filed as inhibitors; 72,000 compounds, 0.99% hits; also: % is scaled to controls: 0 for no effect and ±100 for the full control effect; nearly all actives have a fitted effect of over 55% in size
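V1b-HEK293 cells; cpd 30 min 37C; 25 nM vasopressin 5 min; lyse 10 min; AlphaScreen beads 5 hr RT. Normalized to DMSO basal and 25 nM vasopressin; AC50 by Hill fit.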
HEK293 cAMP cs: counter-screen for TSHR agonists: cAMP increase in parental HEK293 | parental HEK293 CNG cAMP sensor, membrane potential fluorescence | Potency, µM (highest dose often 57.1 µM), for inactives: top-dose activation, actives largely listed as activators | 73,000 compounds, 2.5% hits | AID 938; also: % of control where 0% means no effect; nearly all actives have a fitted effect of over 55% in size
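Counterscreen for endogenous-receptor signalling: CNG-channel HEK 293 cells report cAMP rise by membrane depolarization. After 60 min dye equilibration with 100 uM RO 20-1724, compounds incubated 30 min before bottom-read fluorescence at 590 nm.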
* = called active by the depositor; [ ] = remark or other dose. Unless noted, calls follow the shape of the dose curve; as a rule, active = well fitted curve in the direction sought with a large enough effect; inconclusive = small, poorly fitted or top-dose-only effect, or another doubt; inactive = no such curve, though single readings can be large; an effect the other way counts as inactive or inconclusive. Potency is read from the fitted curve at half-maximal effect.

`Cc1sc(NC(=O)CSc2nnc(COc3ccccc3)n2C)c(C#N)c1C` gave CRE-bla Fsk -2.5%, TSHR ag inconclusive, Tau filament bind 193.6%, ERK AVP inh -6.7% and HEK293 cAMP cs 6.31µM*.
`N[C@H](CCC(=O)N[C@H](CSN=O)C(=O)NCC(=O)O)C(=O)O` gave CRE-bla Fsk 22.1%, TSHR ag 0.4%, Tau filament bind inconclusive, ERK AVP inh 8.6% and HEK293 cAMP cs 5.0%.
CCOC(=O)C1CCCN(c2nc3ccccc3nc2C(C#N)C(=O)OCC)C1 (stereo not given) was read as CRE-bla Fsk inconclusive, Tau filament bind inconclusive, ERK AVP inh -16.8% and HEK293 cAMP cs 39.7%.
CC(C)=CCC1=C(O)c2ccccc2C(=O)C1=O was read as ERK AVP inh 11.3%.
Screening COC(=O)[C@@]1(C)C=C[C@@H](Cc2ccccc2)N1C returned CRE-bla Fsk -20.2%, TSHR ag inconclusive, Tau filament bind -0.7%, ERK AVP inh 2.8% and HEK293 cAMP cs 20µM*.
For C=CC1=C[C@@H](O)C2OC2C12OCCCO2 (stereo not given in full) the results were TSHR ag -1.1%[11.4 µM], ERK AVP inh -16.8%[11.5 µM] and HEK293 cAMP cs -3.8%[11.4 µM].
COc1cc(C(=O)N2CCN(c3cc(Cl)ccc3Cl)CC2)cc(OC)c1OC was read as CRE-bla Fsk 2.51µM*, TSHR ag 2.2%, Tau filament bind 27.8% and HEK293 cAMP cs 6.7%.
COc1cccc([C@@H]2Oc3ccc(OC)cc3/C(=N/OC[C@@H](C)[C@H](OCc3ccccc3)C(C)C)[C@@H]2O)c1 was read as TSHR ag -0.7%[11.4 µM], ERK AVP inh -3.4%[11.5 µM] and HEK293 cAMP cs 14.5%[11.4 µM].
`Cc1nc(N2CCOCC2)c2nc(-c3ccccc3)n(CCCN3CCCCC3C)c2n1` (stereo not given) gave CRE-bla Fsk 0.6%, TSHR ag inconclusive, Tau filament bind 53.9%, ERK AVP inh -13.1% and HEK293 cAMP cs inconclusive.
For COc1ccc(-c2nnc(CSc3ncnc4sc5c(c34)CCC5)o2)cc1OC the results were CRE-bla Fsk 2.51µM*, TSHR ag inconclusive, Tau filament bind -11.4%, ERK AVP inh 8.6% and HEK293 cAMP cs inconclusive.
Screening Nc1nc(-c2c[nH]c3ccccc23)cs1 returned CRE-bla Fsk inconclusive, TSHR ag 0.5%[11.4 µM], Tau filament bind 25.1µM*, ERK AVP inh 11.7% and HEK293 cAMP cs -10.2%.
Screening COc1cc(OC)cc([C@H](CNc2ncnc3c2ncn3[C@@H]2O[C@@H](CO)[C@H](O)[C@@H]2O)c2ccccc2C)c1 returned CRE-bla Fsk 4.6%, Tau filament bind -2.0% and HEK293 cAMP cs 3.7%.
`CCN1C(=O)[C@H]2[C@H]3[C@H](O)[C@H](O)C/C(=N/OCc4ccccc4)[C@H]3CC[C@@H]2C1=O` gave TSHR ag 1.6%[11.4 µM], ERK AVP inh 32.0%[11.5 µM] and HEK293 cAMP cs 17.8%[11.4 µM].
Cc1ccc(-n2ncc3c(=O)n(Cc4ccccn4)cnc32)cc1C was read as CRE-bla Fsk 7.5%, TSHR ag 15.4%, Tau filament bind -3.7%, ERK AVP inh -9.8% and HEK293 cAMP cs 22.2%.
Nc1cc(-c2cccc(F)c2)nn1S(=O)(=O)c1cccc2nsnc12 was read as CRE-bla Fsk 8.8%, TSHR ag 17.2%, Tau filament bind 15.8µM*, ERK AVP inh -22.3% and HEK293 cAMP cs 5.0%.
`N#Cc1sc2nc3c(c(-c4ccco4)c2c1N)CCCC3` gave CRE-bla Fsk inconclusive, Tau filament bind 3.16µM*, ERK AVP inh 80.0% and HEK293 cAMP cs 23.1%.
For c1csc(-c2nc3ccccc3[nH]2)c1 the results were CRE-bla Fsk 6.7%, TSHR ag 8.7%, Tau filament bind -4.3%, ERK AVP inh -11.2% and HEK293 cAMP cs 3.5%.
Screening CC(C)(C)c1ccc(S(=O)(=O)N2CCN(CCC#N)CC2)cc1 returned CRE-bla Fsk 9.9%, TSHR ag inconclusive, Tau filament bind 5.0%, ERK AVP inh 27.0% and HEK293 cAMP cs inconclusive.
`CN1c2ccccc2C(C)(C)C12C=Cc1cc(O)ccc1O2` (stereo not given) gave CRE-bla Fsk inconclusive, TSHR ag 7.7%, Tau filament bind 25.1µM*, ERK AVP inh 6.7% and HEK293 cAMP cs 28.6%.

Screening data as filed in PubChem.
